Compound activity: PubChem BioAssay, National Center for Advancing Translational Sciences (NCATS)
The full list was thinned out, with hits kept by preference.
Methyltransferases = Primary Screen for Target Class Profiling of Small Molecule Inhibitors of Methyltransferases | AID 1745853, 2022 | 25,000 compounds, 3.9% hits | calls only at 40 µM | purified enzyme, MTase-Glo SAH luminescence; stronger effect = lower value; call rule not given here
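Each enzyme was reacted with SAM and its substrate, with compounds tested once at 40 uM; SAH formed was read by MTase-Glo luminescence.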
Calls only; ! = not confirmed by another sample.

For CN1C(=O)c2cc(C(=O)NCCCN3CCCC3=O)nn2CC1(C)C(=O)NC1CCCCC1 (stereo not drawn) the results were Methyltransferases inactive.
For COc1ccc(-c2cc3n(n2)CC(C)(C(=O)NCc2ccccc2OC)N(c2ccccc2C)C3=O)cc1 (stereo not drawn) the results were Methyltransferases inactive.
Screening COc1ccc(NC(=O)CSc2nnc3[nH]c(=O)c(C)nn23)cc1OC returned Methyltransferases inactive.
Screening CCC(C)NC(=O)Cn1ccc2cc(S(=O)(=O)N3CCCC3)ccc21 (stereo not drawn) returned Methyltransferases inactive.
`CCOCCCN1C(=O)c2ccc(-c3ccccc3)n2CC1(C)C(=O)NC1CCCCCC1` (stereo not drawn) gave Methyltransferases inactive.
COc1ccc(CN2CCc3nc(C(=O)NCCOc4ccccc4)oc3CC2)cn1 was read as Methyltransferases inactive.
Cc1ccc(Cn2c(=O)c3ccc(C(=O)NC4CCCC4)cc3n3c(=O)n(Cc4ccccc4)nc23)cc1 was read as Methyltransferases inactive.
COc1cccc(CN2C(=O)c3cc4sccc4n3CC2(C)C(=O)NC2CCC(C)CC2)c1 (stereo not drawn) was read as Methyltransferases inactive.
CCOc1ccc(CCNC(=O)CCc2nnc3n(CCc4ccccc4)c(=O)c4ccccc4n23)cc1 was read as Methyltransferases inactive.
Screening CN1C(=O)c2cc3ccccc3n2CC1(C)C(=O)NCC(=O)NCCc1ccc(Cl)cc1 (stereo not drawn) returned Methyltransferases inactive.
Screening COc1ccc(Cl)cc1N1C(=O)c2cc3sccc3n2CC1(C)C(=O)NC1CCCCCC1 (stereo not drawn) returned Methyltransferases inactive.
N#Cc1ccc(CN2CCC3(CNc4ccccc4[S+](=O)([O-])N3)C2)cc1 (stereo not drawn) was read as Methyltransferases inactive.
`CCC(C)NC(=O)c1ccc2c(=O)n(C(C)C)c3nn(Cc4c(F)cccc4Cl)c(=O)n3c2c1` (stereo not drawn) gave Methyltransferases inactive.
Screening CCC(C)NC(=O)c1ccc2c(=O)n(C(C)C)c3nn(C)c(=O)n3c2c1 (stereo not drawn) returned Methyltransferases inactive.
`O=C(CCn1ccc2cc(S(=O)(=O)N3CCCCC3)ccc21)NCc1ccc(F)cc1` gave Methyltransferases inactive.
`COc1ccccc1CNC(=O)C1(C)Cn2nc(-c3ccccc3)cc2C(=O)N1Cc1cccc(C)c1` (stereo not drawn) gave Methyltransferases inactive.
For Cc1ccc(C)c(NC(=O)N2CCn3c(C)ccc3C2C(C)C)c1 (stereo not drawn) the results were Methyltransferases inactive.
Screening CN1CCN(CCN2C(=O)c3ccc(-c4ccco4)n3CC2(C)C(=O)NC2CCCC2)CC1 (stereo not drawn) returned Methyltransferases inactive.
Screening Cc1ccc(Cn2c(=O)c3ccccc3n3c(=O)n(CC(=O)c4ccc(C)cc4C)nc23)cc1 returned Methyltransferases inactive.
Screening CCOC(=O)c1cc2n(n1)CC(C)(C(=O)NC1CCCCC1)N(CCc1cccs1)C2=O (stereo not drawn) returned Methyltransferases inactive.
`CN1CC2(CCN(C(=O)c3cccn3C)CC2)CC(c2ccccc2)C1=O` (stereo not drawn) gave Methyltransferases inactive.
For CCOc1ccc(N2C(=O)c3cc(-c4ccccc4)nn3CC2(C)C(=O)NCc2ccccc2OC)cc1 (stereo not drawn) the results were Methyltransferases inactive.
Cc1ccc(CN2C(=O)c3cc4occc4n3CC2(C)C(=O)NC2CCC(C)CC2)cc1 (stereo not drawn) was read as Methyltransferases inactive.
For O=C1Nc2ccccc2/C1=C/c1cc(O)ccc1O the results were Methyltransferases active.
For CC(C)OCCCn1c(=O)c2ccccc2n2c(CCC(=O)N3CCN(c4ccc(F)cc4)CC3)nnc12 the results were Methyltransferases inactive.
`COc1cc2ncnc(Nc3ccc(O)cc3)c2cc1OC` gave Methyltransferases inactive.
Screening COc1ccc(Cn2c(=O)c3ccccc3n3c(-c4ccc(Cl)cc4)nnc23)cc1 returned Methyltransferases inactive.
Screening Cc1ccccc1CN1C(=O)c2nc3ccccc3n2CC1(C)C(=O)NC1CCCCCC1 (stereo not drawn) returned Methyltransferases inactive.
Cc1cc(N)c2ccccc2[n+]1CCCCCCCCCC[n+]1c(C)cc(N)c2ccccc21 was read as Methyltransferases active.
COc1ccc(-c2cc3n(n2)CC(C)(C(=O)NCc2ccccc2)N(c2ccc(OC)cc2)C3=O)cc1 (stereo not drawn) was read as Methyltransferases inactive.
`Oc1ccc(CNc2ccccc2F)c2cccnc12` gave Methyltransferases active.
`CNCc1ccc(-c2[nH]c3cc(F)cc4c3c2CCNC4=O)cc1` gave Methyltransferases active!.
`Cc1ccc(CN2C(=O)c3ccc(-c4ccco4)n3CC2(C)C(=O)NC2CCCCCC2)cc1` (stereo not drawn) gave Methyltransferases inactive.
For CSc1ccc(CCNC(=O)c2cc3n(n2)CC(C)(C(=O)NCc2ccc(C)cc2)N(C)C3=O)cc1 (stereo not drawn) the results were Methyltransferases inactive.
For CC1=C(C(=O)OC2OC(COC3OC(CO)C(O)C(O)C3O)C(O)C(O)C2O)C(C)(C)CCC1 (stereo not drawn) the results were Methyltransferases inactive.
`Cc1ccc(NC(=O)Cn2nc3n(Cc4ccc(F)cc4)c(=O)c4ccccc4n3c2=O)c(C)c1` gave Methyltransferases inactive.
Screening CC(C)C[C@H](CO)Nc1nc(S[C@@H](C)c2ccccc2)nc2nc(N)sc12 returned Methyltransferases active.
O=c1c2ccccc2n2c(=O)n(Cc3ccc(F)cc3)nc2n1CCc1ccccc1 was read as Methyltransferases inactive.
For CCCN1C(=O)c2cc(C(=O)NC3CCCC3)nn2CC1(C)C(=O)NC1CCCC1 (stereo not drawn) the results were Methyltransferases inactive.
CC(C)(O)C1CC=C(C(=O)OC[C@H]2O[C@@H](OC(=O)C3=CCC(C(C)(C)O)CC3)[C@H](O)[C@@H](O)[C@@H]2O)CC1 (stereo partly drawn) was read as Methyltransferases active.
For COc1cc(-c2ccc(O)cc2)c(OC)c(O)c1C1=CC(=O)OC1CC(=O)O (stereo not drawn) the results were Methyltransferases inactive.
`COc1ccc(-c2cc3n(n2)CC(C)(C(=O)NC2CCCCC2)N(Cc2cccs2)C3=O)cc1` (stereo not drawn) gave Methyltransferases inactive.
For COc1cc(O)c2c(c1Cl)CC(C)OC2=O (stereo not drawn) the results were Methyltransferases inactive.
